For 40 compounds, growth inhibition results are on record in PubChem BioAssay (NCI).

The panel holds about 79,000 compounds, 15% with a hit somewhere; the sample as a whole holds those more often. Values without a mark were called inactive. The source made the active and inactive calls. Rule as the data show it: active = growth inhibition above about 70%; inactive = the rest.

The assay is described as follows: NCI Yeast Anticancer Drug Screen. Data for the rad50 strain (AID 155).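 Also: 0% = growth of vehicle-only cultures of the same strain.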 Conditions: S. cerevisiae rad50 strain growth inhibition; at 50.0 µM; hits give high values. The method in brief:
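Compounds were tested on a yeast strain with an engineered DNA damage repair alteration; the reported value is growth inhibition normalised to vehicle treatment.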
For the compound `CCCNC=O`, the growth inhibition is -6.8%. Take `CN(C)c1ccc(/C=C(\C#N)c2ccccc2Br)cc1`: the growth inhibition was 0.15%.

Consider `CN(C)CCNc1ncnc2nc(-c3ccc4ccccc4c3)[nH]c12`, for which the growth inhibition was -11%.

Turning to `CCCCCCC(=O)CC(SCCS)c1ccc(Cl)c(Cl)c1` (stereo not given), the growth inhibition was 4.65%. On to `COC1=C(c2ccccc2)P(=O)(Cc2ccccc2)C2CCCC12` (stereo not given), for which the growth inhibition is 4.95%.

In the case of `CNCC1OC(OC)C2OC(C)(C)OC12` (stereo not given), the growth inhibition was -5.05%.

For `CCCCCCCC/C=C/CCCCCCCC(=O)NN(C)C`, the growth inhibition is -1.4%.

For `COCC1OC(n2cc(C)c(=O)n(C)c2=O)CC1OC` (stereo not given), the growth inhibition is 1.2%.

Regarding `CCCCCCCCCCCCCCCCCC1=NCC(C)O1` (stereo not given), the growth inhibition is 4.6%. Consider `CC(=O)c1cccc(NC(=O)Oc2ccc(C(=O)OCc3ccccc3)cc2)c1`, for which the growth inhibition is 71.2% (active).

`CCOCCOC(=O)CCCCCCCCC(=O)OCCOCC`: the growth inhibition is 9.7%. Take `Cc1ccccc1NC(=O)CC(=O)N1N=C(N(CCC#N)c2ccccc2Cl)CC1c1ccccc1` (stereo not given): the growth inhibition is 4.1%.

`CS/C(=C\c1ccc(C(=O)c2ccc(C)cc2)n1C)S(C)=O` (stereo not given): the growth inhibition is 16.6%. As for `COC(=O)c1oc([N+](=O)[O-])c(-c2ccccc2)c1-c1ccccc1`, the figure is 6.95%; as for `CCN(CC)c1ccc2c(c1)Cc1ccccc1-2`, 25.8%.

Take `C=C(C)C(O)C(O)C(=C)C` (stereo not given): the growth inhibition is -6.35%.

`CNc1ccn(C2OC(CO)C(O)C2O)c(=O)n1` (stereo not given): the growth inhibition is -9.5%.

Take `COC(=O)C(/C(=N/N)C(=O)Nc1cc(Cl)ccc1Cl)c1nc2ccc([N+](=O)[O-])cc2[nH]c1=O` (stereo not given): the growth inhibition is -10.6%. On to `Nc1nc(N)nc(COc2ccccc2Cl)n1`, for which the growth inhibition is 6.5%. Turning to `Cc1ccc(S(=O)(=O)N2CN3CN(C2)CN(S(=O)(=O)c2ccc(C)cc2)C3)cc1`, the growth inhibition was 0.4%. With `CC(C)(C)C1CCC(=NO)CC1` (stereo not given), the growth inhibition was 23.1%. On to `COc1cccc(NC(=O)CC(=O)N/N=C/c2ccc(N(CCC#N)CCC#N)c(I)c2)c1`, for which the growth inhibition is 29.6%.

Turning to `c1ccc2c(c1)ccc1c3ccccc3ncc21`, the growth inhibition is 62.8%. Turning to `c1ccc(-c2cc(-c3ccncc3)cc(-c3ccncc3)n2)cc1`, the growth inhibition is 3.85%.

Take `O=C1C=CC(=O)N1n1c(-c2ccccc2)n[nH]c1=O`: the growth inhibition is 4.05%. As for `O=C1OCC2CC1C(=O)O2` (stereo not given), the figure is -7.65%; as for `CN1C(=O)C(O)(c2c3c(c(C4(O)C(=O)N(C)c5ccccc54)c4c2OCO4)OCO3)c2ccccc21` (stereo not given), 0.45%; as for `CCOC(=O)CC1CC(C)(C(=O)OCC)C(=O)CC1=O` (stereo not given), -21.1%. As for `CN(C)CC(CN(C)C)C(=O)O`, the figure is -0.2%; as for `COC(=O)[C@]1(C)CCCn2c(=O)n(-c3ccccc3)c(=O)n21`, 13.9%; as for `COc1ccc(-n2[nH]c3c(cnc4ccccc43)c2=O)cc1`, 6.35%.

As for `CN(C)c1cc(N(C)C)c2cc(C#N)ccc2n1`, the growth inhibition is 15.4%. As for `N#CC(C#N)c1ccc(C(C#N)C#N)cc1`, the figure is -9.15%. For `Cc1n[n+](Cc2ccccc2)c2sc(N)nn12`, the growth inhibition was 2.85%. As to `N#CC(c1cccs1)C1CCCCC1` (stereo not given), the growth inhibition was 9.4%.

In the case of `N=c1nc2n(cc1F)[C@@H]1O[C@H](CO)[C@@H](O)[C@@H]1O2`, the growth inhibition was 13.4%. As for `O=C(CCC1CCCCC1)OC1CCCC1`, the figure is 12%. Take `Cc1ccc(S(=O)(=O)OCC(C)C(c2ccccc2)c2ccccc2)cc1` (stereo not given): the growth inhibition is 7.45%. As to `CC1(C)[C@H]2CC[C@@]1(C)C(=O)[C@H]2[N+](=O)[O-]`, the growth inhibition is 4.25%. Take `O=c1onc2c3ccccc3ncn12`: the growth inhibition is 15.2%.
